SSB-PriA inh = inhibitors of Klebsiella pneumoniae PriA binding to SSB C-terminal tail. 430,000 tested, 0.6% active. inhibition, % at 33 µM. AlphaScreen SSBct-PriA binding, biotinylated peptide; in the data active means inhibition mostly above about 37%, no sharp cut-off; inactive means mostly below about 20%;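 further: plate controls were negative control peptide for no effect and reference peptide for full effect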
GDH-TPI inh = GDH-TPI coupled enzyme inhibition counter-screen. inhibition, % at 4.8 µM. 360,000 tested, 1.2% active. GDH-TPI coupled enzyme counterscreen, NADH absorbance; in the data active means inhibition above about 30%;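 further: 0% = DMSO wells and 100% = wells lacking the enzyme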
Rv3671c inh = inhibitors of M. tuberculosis serine protease Rv3671c. P9WHR9. inhibition, % at 5.96 µM. 320,000 tested, 0.048% active. AID 2606; in the data active means inhibition above about 38%;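 further: extracellular domain of Rv3671c used as enzyme; 0% = enzyme with DMSO and 100% = no enzyme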
Mtb UGM inh = blocks M. tuberculosis UGM enzyme | 320,000 tested, 0.06% active | P9WIQ1 | purified UGM, fluorescence polarization probe displacement | inhibition, % at 10 µM; in the data active means inhibition above about 10%, passing the limit was not always enough; inconclusive means no clear call, values can overlap the other calls
Target sequence (P9WIQ1 whole entry, looked up): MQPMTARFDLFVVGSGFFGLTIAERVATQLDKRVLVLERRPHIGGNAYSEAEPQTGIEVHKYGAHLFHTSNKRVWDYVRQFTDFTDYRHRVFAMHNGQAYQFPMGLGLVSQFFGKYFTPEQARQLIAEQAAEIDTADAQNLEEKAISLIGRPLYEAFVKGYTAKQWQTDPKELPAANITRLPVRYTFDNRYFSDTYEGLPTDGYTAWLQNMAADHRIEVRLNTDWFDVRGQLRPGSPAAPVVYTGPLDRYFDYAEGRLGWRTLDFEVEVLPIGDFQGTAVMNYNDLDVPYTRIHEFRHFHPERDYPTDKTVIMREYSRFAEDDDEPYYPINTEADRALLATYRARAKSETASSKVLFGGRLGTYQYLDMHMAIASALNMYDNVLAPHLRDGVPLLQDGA
Mtb FBA inh = Mtb fructose-bisphosphate aldolase inhibition; inhibition, % at 1 µM; purified M. tuberculosis FBA, fluorescence read-out; AID 588726; 360,000 tested, 2.3% active; in the data active means inhibition above about 27%;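 further: 0% = vehicle and 100% = reference inhibitor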
Mtb bLac sens = beta-lactam sensitization of Mtb H37Rv | M. tuberculosis H37Rv growth with meropenem, percent inhibition | inhibition, % at 25 µM | 330,000 tested, 0.27% active; call rule not given here;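 further: growth measured after seven days incubation then overnight dye step; 0% = bacteria only wells and 100% = bacteria with antibiotic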
* marks the source's active call; other numbers are inactive results; ? = inconclusive; nt = not tested or not shown; + = active, no number. This is a sample that favours compounds with a hit; in the whole collection about 3.2% have one here.

SMILES | SSB-PriA inh | GDH-TPI inh | Rv3671c inh | Mtb UGM inh | Mtb FBA inh | Mtb bLac sens
CCCCOc1ccc(NC(=O)NC[C@@](C)(O)CCc2ccccc2)cc1 | -8 | nt | nt | nt | nt | nt
Cc1sc(NC(=O)c2ccco2)c([C@@H](c2ccccn2)N2CCN(C)CC2)c1C | 4 | nt | nt | nt | nt | nt
Cn1c(=O)c2cc(NC(=O)CCc3cccnc3)ccc2n1Cc1cccc(C(F)(F)F)c1 | nt | 5 | nt | nt | 141* | nt
COc1cccc(-c2cc(C(F)(F)F)n3nc(C(=O)N4CCC5(CC4)OCCO5)cc3n2)c1 | -2 | 15 | 0 | 1 | 0 | 9
CCN(CC)CCCNc1cc(C(F)(F)F)c(C#N)c2nc3ccccc3n12 | 5 | -4 | 0 | 2 | 14 | 8
O=C(O)CC/C(=N\Nc1ccc(S(=O)(=O)N2CCOCC2)cc1[N+](=O)[O-])c1cccs1 | nt | 67* | 4 | 1 | -16 | 2
O=C1N=C(N2CCCCC2)S/C1=C\c1ccccc1F | 9 | 45* | 6 | -2 | -2 | 68
Cc1cccc(-n2ccnc2SCC(=O)Nc2ccc3c(c2)OCCO3)c1C | 49* | nt | nt | nt | nt | nt
COc1ccc(C(=O)NCCn2ncc3c(=O)n(Cc4cccc([N+](=O)[O-])c4)cnc32)c(OC)c1 | -23 | nt | nt | nt | nt | nt
CC(/C=C/c1ccc2c(c1)OCO2)=N/NC(=O)c1ccncc1 | nt | 48* | 2 | 0 | -3 | 99
CCN(/C=N/c1sc2c(c1C#N)CC(C)(C)NC2(C)C)CC | nt | 30 | -1 | -2 | 2 | 3
O=C(N/N=C/c1ccc2c(c1)OCO2)c1cccs1 | nt | 35* | -3 | -2 | -2 | 9
CCOc1cc(C=NNC(=O)C(=O)NC)cc(Br)c1O | -7 | nt | nt | nt | nt | nt
CCN1C(=O)NC(=O)/C(=C\c2cn(CC(=O)N3CCCCC3)c3ccccc23)C1=O | -3 | 1 | -18 | 41* | 2 | 3
O=C1c2cccc3cccc(c23)C(=O)N1CC(=O)N1CCCc2ccccc21 | -10 | nt | nt | nt | nt | nt
O=C(CSCc1ccc(Br)cc1)N/N=C/c1ccc(Sc2cccc3cccnc23)o1 | + | nt | nt | nt | nt | nt
COc1ccc(Cl)cc1C(=O)Nc1cnn(C[C@H]2COc3ccccc3O2)c1 | -2 | nt | nt | nt | nt | nt
COc1cccc(-c2cc(C(=O)NCc3cncc(-c4ccsc4)c3)n(C)n2)c1 | -5 | nt | nt | nt | nt | nt
COc1ccc(S(=O)(=O)N2CCN(C(=O)Cc3cccs3)CC2)cc1 | -11 | 0 | 2 | 2 | -1 | -4
CC[C@@](CNC(=O)c1cc(C)oc1C)(OC)c1ccccc1 | 0 | nt | nt | nt | nt | nt
CN(C)c1cccc(NC(=O)CCc2ccccc2)c1 | 54* | 7 | -2 | -2 | 3 | 47
CNS(=O)(=O)c1cccc(C(=O)OCC(=O)Nc2ccc(-c3nc4ccc(C)cc4s3)cc2)c1 | 0 | 23 | -35 | 3 | 29* | 43
Nc1ccc2oc(-c3cccc4ccccc34)nc2c1 | -47 | 13 | 3 | 2 | 6 | 9
CC(/C=C/c1ccc2c(c1)OCO2)=N/NC(=O)c1ccc(C)nc1 | nt | 36* | 1 | 2 | 4 | 62
O=[N+]([O-])c1c(NCCO)cc(N2CCCCC2)c2nonc12 | -3 | 13 | -5 | 3 | -23 | 4
SMILES | SSB-PriA inh | GDH-TPI inh | Rv3671c inh | Mtb UGM inh | Mtb FBA inh | Mtb bLac sens
Cn1c(=O)c2cc(NC(=O)Cc3cccnc3)ccc2n1-c1ccc2ccccc2c1 | nt | 8 | nt | nt | 3 | nt
CN(CC1CCCO1)S(=O)(=O)c1ccc(C(=O)Nc2nc(-c3ccccn3)cs2)cc1 (stereo not given) | 44* | 22 | -6 | -1 | 0 | 79
COc1ccc(/C=C2\SC(=O)N(CCC(=O)N3CCN(C)CC3)C2=O)cc1 | 12 | 41* | -5 | -1 | -1 | 6
CC(=NNC(=O)c1ccccc1F)c1ccccn1 | 51* | nt | nt | nt | nt | nt
N[C@@H](Cc1ccc(N(CCCl)CCCl)cc1)C(=O)O | 5 | 33* | -9 | 2 | 5 | -3
O=c1cnnc(NN=Cc2ccccn2)[nH]1 | 71* | nt | nt | nt | nt | nt
CCOc1ccc(N(CC(=O)NCCc2ccccc2)C(=O)CCC(=O)Nc2cc(C)ccn2)cc1 | 104* | 5 | 0 | 0 | 3 | 0
COc1ccc(CC(=O)Nc2nc3cc4c(cc3s2)OCCO4)cc1C | 0 | nt | nt | nt | nt | nt
O=C(CCCn1nc(-c2cccs2)ccc1=O)Nc1ccc(F)c(F)c1 | -5 | nt | nt | nt | nt | nt
COc1cc(C(=O)c2nccc3cc(OC)c(OC)cc23)c([N+](=O)[O-])cc1OC | 11 | 38* | -117 | 0 | -2 | 24

Bioassay records (PubChem BioAssay)
